Screening data (PubChem)
uPA surface inh: inhibitors of cell surface uPA generation; cell surface uPA generation assay, qHTS; Potency, µM (top dose mostly 38.3 µM), inactives show at the top dose activity change, negative = inhibition, most hits filed as inhibitors; hit rate 0.31% among 330,000; active means well fitted inhibition curve with a large enough effect; inconclusive means small, poorly fitted or top-dose-only effect; inactive means no such curve, though single readings can be large or run the other way; tested in mouse RAW 264.7 cells; further: potency means the concentration at half of the fitted maximal effect; on the % scale 0 is the no-effect control and ±100 the full control effect; nearly all actives have a fitted effect of over 55% in size
TRPV1 PAM: enhances activation of the human vanilloid receptor TRPV1; Q8NER1; TRPV1-expressing cells, Fluo-8 calcium influx, capsaicin EC20 potentiation; potentiation, % at 8.33 µM; hit rate 0.02% among 320,000; AID 540277; in the data active means potentiation above about 80%; inconclusive means between about 30% and that limit; further: 0% is about no effect
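Fluo-8 calcium influx in TRPV1-expressing cells, kinetic read (ex 480/em 520 nm). Compound added and read 3 min for agonist activity, followed by capsaicin at EC20 final and 2 min further read for enhancement.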
TRPV1 ag: human TRPV1 agonism | AID 540275 | hit rate 0.19% among 320,000 | Q8NER1 | activation, % at 8.33 µM | TRPV1-expressing cells, Fluo-8 calcium influx, agonist mode; in the data active means activation above about 80%; inconclusive means between about 30% and that limit; further: 0% is about no effect
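Cells expressing TRPV1 were dye-loaded with Fluo-8 and read kinetically: 10 s baseline, 3 min after compound (agonist portion), then 2 min after EC20 capsaicin (allosteric enhancer portion). Calcium-bound dye fluorescence at 480/520 nm.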
VP16 counter: Gal4-VP16 reporter inhibition counter-screen; Drosophila S2 Gal4-VP16 UAS-luciferase, luminescence, 20 h; Potency, µM (top dose mostly 53.6 µM), for the others: at the highest dose activity, negative = inhibition, usual class: inhibitors; hit rate 3.5% among 310,000; AID 2546;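 further: Gal4-VP16 expression switched on by copper sulfate through the metallothionein promoter; potency means the concentration at half of the fitted maximal effect; on the % scale 0 is the no-effect control and ±100 the full control effect; nearly all actives have a fitted effect of over 50% in size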
RORg inh: blocks mouse ROR gamma transcriptional activity; Potency, µM (top dose mostly 53.6 µM), without a hit: at the highest dose activity change, negative = inhibition, hits mostly inhibitors; hit rate 5.4% among 310,000; Drosophila S2 Gal4-RORgamma UAS-luciferase reporter, 20 h; P51450; further: potency means the concentration at half of the fitted maximal effect; on the % scale 0 is the no-effect control and ±100 the full control effect; nearly all actives have a fitted effect of over 60% in size
Target sequence (P51450 whole entry, looked up, the tested form may be a part): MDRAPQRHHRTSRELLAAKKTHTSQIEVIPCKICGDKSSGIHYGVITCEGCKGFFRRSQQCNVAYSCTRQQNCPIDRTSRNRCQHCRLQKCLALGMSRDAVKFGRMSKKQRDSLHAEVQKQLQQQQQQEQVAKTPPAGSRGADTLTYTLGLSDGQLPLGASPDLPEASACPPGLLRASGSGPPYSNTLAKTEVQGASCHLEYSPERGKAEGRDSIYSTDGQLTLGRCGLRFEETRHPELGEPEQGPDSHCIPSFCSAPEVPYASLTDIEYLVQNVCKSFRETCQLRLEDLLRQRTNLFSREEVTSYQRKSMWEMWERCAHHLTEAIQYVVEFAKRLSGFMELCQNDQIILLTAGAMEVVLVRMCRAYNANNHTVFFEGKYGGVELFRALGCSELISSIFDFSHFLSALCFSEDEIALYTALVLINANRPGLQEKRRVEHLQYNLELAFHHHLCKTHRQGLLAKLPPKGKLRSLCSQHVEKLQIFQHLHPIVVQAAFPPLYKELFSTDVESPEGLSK
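Drosophila Schneider cells stably carrying a metallothionein-driven Gal4 DBD–ROR gamma fusion and a UAS-Photinus luciferase reporter were exposed to compound for 1 hr, then induced with copper sulfate (700 uM final) for 20 hr at ambient temperature before luminescence reading.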
* marks the source's active call; other numbers are inactive results; ? = inconclusive; . = no result given; [ ] = remark or other dose. In the library only some 5.8% were active in any assay of this set; here they are far more common. Unless noted, the call rests on the fitted dose curve; in most records, active means well fitted curve in the direction sought with a large enough effect; inconclusive means small, poorly fitted or top-dose-only effect, or another doubt; inactive means no such curve, though single readings can be large; an effect the other way counts as inactive or inconclusive.

SMILES | uPA surface inh | TRPV1 PAM | TRPV1 ag | VP16 counter | RORg inh
CC1=NN(C(=O)Cc2ccccc2)C(O)(c2cccnc2)C1 (configuration not stated) | . | 17.2 | 7.9 | 7.94µM* | 6.31µM*
COc1ccc(-c2nnn(CCC(=O)O)n2)cc1 | . | -19.2 | 3.0 | -57.0% | 2.24µM*
COc1ccccc1CNc1cc(-c2cccc(C#N)c2)ncn1 | . | . | . | 8.2% | 1.1%
CCOc1cc(S(=O)(=O)NCc2ccccn2)ccc1Cl | 0.1% | -0.1 | 2.3 | -4.8% | -39.0%
CC(C)(C)NC(=S)NCC1CC1 | 6.6% | -5.6 | 6.1 | ? | 7.08µM*
CC(C)NC(=O)N1CCCC2(CCN(C(=O)c3cc(C(F)(F)F)cc(C(F)(F)F)c3)CC2)C1 | . | . | . | -5.0% | 7.6%
CC(C)(C)OC(=O)N1CCCC(C(=O)Nc2ccc(C(=O)NC3CC3)cc2)C1 (configuration not stated) | 3.7% | . | . | . | .
COC(=O)c1sccc1NC(=O)Nc1ccc(OC)cc1 | -2.7% | -16.4 | 29.3 | ? | -5.8%
CN(Cc1ccc(OCC(O)CN2CCCCC2)cc1)Cc1ccnc2ccccc12 (configuration not stated) | ? | 5.7 | -2.1 | 6.31µM* | 7.08µM*
CCCn1c(=O)n(N)c2ccccc21 | 4.4% | 2.6 | -0.4 | -2.8% | -0.8%
COc1ccc([C@H]2CC(=O)C=C(c3ccc(OC)nc3)C2)cc1 | 12.8% | -1.8 | 15.1 | . | .
COc1cccc(NC(=O)C2(S(=O)(=O)c3ccc(Cl)cc3)CC2)c1 | 1.4% | -16.1 | 7.8 | 3.4% | -3.3%
CCCCCC(=O)NC(=S)Nc1ccc2oc(=O)ccc2c1 | . | -15.5 | 1.4 | ? | 11.2µM*
Cc1[nH]n2c(=O)c(C#N)c(-c3ccccc3)nc2c1-c1ccccc1 | 0.9% | -4.3 | 1.2 | -17.3% | 23.0%
CC1CCN(C(=S)NC(=O)c2ccc(C(C)(C)C)cc2)CC1 | ? | -10.6 | 25.7 | . | .
COc1ccc(C(=O)NC(=S)NCc2ccccc2)cc1OC | 0.3% | 6.1 | -0.9 | ? | 3.16µM*
CCn1c(-c2c[nH]c3ccccc23)n[nH]c1=S | 11.6% | ? | 2.9 | -10.0% | ?
O=C(c1ccc(F)cc1)C1CCN(CCn2c(=O)[nH]c3ccccc3c2=O)CC1 | . | . | . | -0.6% | 12.5%
Cc1cccc(C)c1NC(=S)N(CCN(C)C)Cc1cccs1 | 2.0% | -13.4 | 1.0 | -3.0% | 10µM*
CC(=O)N/C(N)=N/c1nc2cc(C)ccc2o1 | ? | 1.6 | 4.7 | ? | 11.2µM*
O=C(COc1ccc2ccccc2c1)NN1C(=O)c2ccccc2C1=O | -5.0% | 3.2 | -0.8 | 11.7% | 4.7%
COc1ccccc1N(/N=C1\Sc2ccccc2C1=O)C(C)=O | ? | -8.2 | 7.5 | ? | 8.91µM*
COC(=O)c1ccccc1S(=O)(=O)N1CCC(C(=O)NC2CCCCC2)CC1 | 3.1% | 7.8 | -2.3 | . | .
COc1ccc(C(=O)NC(=S)NCc2ccco2)cc1 | 5.6% | -13.1 | 19.9 | 11.2µM* | 6.31µM*
CC(C)(C)c1ccc(C(=O)CC(Sc2ccc(Cl)cc2)C(=O)O)cc1 (configuration not stated) | -12.2% | 7.6 | 0.5 | 6.31µM* | 1.58µM*
SMILES | uPA surface inh | TRPV1 PAM | TRPV1 ag | VP16 counter | RORg inh
CC(C)C[C@H](NC(=O)c1nc[nH]c1C(=O)NCC(=O)OC(C)(C)C)C(=O)OCc1ccccc1 | -29.2% | ? | -1.7 | 17.8µM* | 3.98µM*
COc1ccc(-c2oc3ccc(C)cc3c(=O)c2O)cc1OC | . | . | . | ? | 5.01µM*
COC(=O)c1c(C)cc(C)n2c1nc1ccccc12 | -4.6% | 26.8 | 1.1 | -5.9% | 10µM*
O=c1[nH]c(-c2ccccn2)cc2ccccc12 | -5.4% | -3.9 | -0.6 | ? | 5.01µM*
COc1ccc(OC)c(Nc2nc(NCCCN(C)C)nc(N)c2[N+](=O)[O-])c1 | 2.5% | -4.4 | 5.1 | 10µM* | 10µM*
CCc1cccc(C)c1NC(=S)N(CCN(C)C)Cc1cccs1 | -2.2% | -2.4 | 1.2 | -8.9%[10 µM] | 11.2µM*
Cc1ccc(NC2=NC(=S)N(CC#N)C23CCCCC3)cc1 | 8.5% | 7.1 | -1.2 | -20.1% | 17.8µM*
CCCCN1C(N)=NC[C@@H]1c1ccccc1 | 8.5% | . | . | . | .
Cn1c(-c2nc(-c3ccccc3)cs2)nc2ccccc21 | . | . | . | -6.6% | ?
